Hits are enriched below; roughly 5.4% of the tested compounds scored in any of these assays.
PfM18AAP inh: PfM18AAP inhibitors, malaria aminopeptidase, primary screen, biochemical, QFRET, recombinant enzyme. M18 aspartyl aminopeptidase (Plasmodium falciparum 3D7). H-Glu-NHMec fluorogenic cleavage. inhibition, % at 7.35 µM. 290,000 tested, 1.2% active. AID 1822, 2009;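 active = inhibition above the campaign mean inhibition over all tested compounds plus 3 SD, cut at about 28% in these data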;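 note: 0% = plate median of test compound wells and 100% = 2 mM ZnCl2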
JMJD2C inh: inhibitors of GASC-1 histone demethylase, primary screen, biochemical, fluorescence, DELFIA europium. Lysine-specific demethylase 4C (Homo sapiens), Q9H3R0. GST-JMJD2C(1-420) H3K9me3 demethylation. inhibition, % at 2.35 µM. 330,000 tested, 0.069% active;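 active = more than half of a compound's replicate wells show inhibition beyond 50%, single wells judged on their own value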;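 note: signal counts dimethyl H3K9 product captured on neutravidin plate; 0% = median of DMSO wells and 100% = 0.3 times that DMSO median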
Target sequence (Q9H3R0 1-420 limits assumed): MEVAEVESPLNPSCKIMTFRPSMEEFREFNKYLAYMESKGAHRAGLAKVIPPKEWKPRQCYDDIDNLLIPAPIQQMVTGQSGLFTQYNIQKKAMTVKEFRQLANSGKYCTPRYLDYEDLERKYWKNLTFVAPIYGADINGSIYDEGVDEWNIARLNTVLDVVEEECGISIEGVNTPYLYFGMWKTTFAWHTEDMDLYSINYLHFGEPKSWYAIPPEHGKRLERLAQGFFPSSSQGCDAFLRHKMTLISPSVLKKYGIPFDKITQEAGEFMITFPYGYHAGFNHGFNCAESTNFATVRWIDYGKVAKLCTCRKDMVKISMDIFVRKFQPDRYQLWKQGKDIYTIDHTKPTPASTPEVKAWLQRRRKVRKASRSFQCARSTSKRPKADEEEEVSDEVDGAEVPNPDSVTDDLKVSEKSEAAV
Granule exo inh: LAMP-1 surface exposure blockers, TALL-104 cells – cell-based, flow cytometry, MLPCN library, primary screen. TALL-104 LAMP-1 surface exposure; cells stimulated with thapsigargin and PMA. inhibition, % at 10 µM. 360,000 tested, 0.66% active. AID 651702, 2012;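 active = inhibition above about 55%, limit read from the data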
SMARCA2 act: SMARCA2 (BRM) function activators, primary screen, cell-based, luminescence, high throughput | MG213 cells, MMTV-luciferase reporter, dexamethasone, overnight | activation, % at 9.1 µM | 370,000 tested, 1% active | AID 652017, 2013; in the data active = activation above about 7.8%;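 note: 0% = vehicle wells and 100% = reference activator wells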
ALR H2O2 inh: inhibitors of human ALR sulfhydryl oxidase, primary screen, biochemical, H2O2 detection, HRP-luminol luminescence, single point | inhibition, % (concentration not given with the values) | purified ALR, DTT oxidation | FAD-linked sulfhydryl oxidase ALR (Homo sapiens), P55789 | 290,000 tested, 3.8% active | AID 485317, 2010;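 active = mean replicate inhibition above about 79%, with every replicate also reaching it, limit read from the data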
Target sequence (P55789 whole entry, looked up): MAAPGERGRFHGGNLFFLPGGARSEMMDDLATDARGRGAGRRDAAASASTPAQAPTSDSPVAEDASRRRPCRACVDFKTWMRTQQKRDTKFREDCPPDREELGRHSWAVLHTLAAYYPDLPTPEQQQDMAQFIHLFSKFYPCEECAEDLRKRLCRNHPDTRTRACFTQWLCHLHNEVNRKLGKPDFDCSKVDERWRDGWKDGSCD
beta cell repl: inducers of MIN6 beta-cell proliferation, primary screen, ATP luminescence, uHTS | MIN6 cells proliferation, ATPlite luminescence, 48 h; cells starved in 0.2% serum; 100% = growth in 10% serum | proliferation, % at 10 µM | 330,000 tested, 0.29% active;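 active = compounds whose signal lies at least 3.5 SD above the mean of all wells on their plate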;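 note: 0% = DMSO-treated cells in low-serum medium and 100% = 10% serum control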
Starred values were filed as active, the others as inactive; ? = inconclusive; . = no result shown.

SMILES | PfM18AAP inh | JMJD2C inh | Granule exo inh | SMARCA2 act | ALR H2O2 inh | beta cell repl
COc1ccc(CN(CCN2CCOCC2)C(=O)c2cccc(F)c2)cc1OC | . | . | . | -1 | . | .
COc1ccc(/C=N/n2c(COc3ccccc3)n[nH]c2=S)cc1OC | 30* | -5 | -9 | -1 | . | 2
CC[C@H](CCCc1ccccc1OC)CCS(=O)(=O)N(C)C | . | . | . | -5 | . | .
Cc1cc(N2C(=O)C(O)=C(C(=O)c3ccco3)C2c2cccc(Oc3ccccc3)c2)no1 (configuration not stated) | 6 | -18 | -1 | 0 | 94* | -3
COC(=O)[C@]1(Cc2ccccc2)NC=C(C(=O)c2ccc(F)cc2)[C@@H]1c1ccccc1 | . | . | . | 0 | . | .
Cc1nc(N)c(C#N)c(-c2cccnc2)c1-c1ccccc1 | 2 | -10 | 0 | -1 | 2 | 0
COc1cc(/C=N/NC(=O)C2C3CCCCC32C)cc(Br)c1O (configuration not stated) | 10 | -2 | -8 | -1 | 86* | 0
O=C1c2ccccc2C(=O)c2c([N+](=O)[O-])ccc(O)c21 | 0 | 18 | 59* | -2 | . | -4
N#Cc1ccc(/C=C2\CC3(OC(=O)c4ccccc4)CCCN2C3)cc1 (configuration not stated) | . | . | . | -5 | . | .
Cc1ccc(-c2cc(-c3nnc(SCC(=O)NC4CCCCC4)n3N)[nH]n2)cc1 | . | . | . | -3 | . | .
CCN=C1NC(CCc2ccccc2)C(C(=O)OC)=C(C)N1Cc1ccc(C(F)(F)F)cc1 (configuration not stated) | . | . | . | 4 | . | .
Cc1ccccc1-c1nc(CS(=O)CC(=O)NCc2ccccn2)c(C)o1 (configuration not stated) | 0 | -9 | 9 | -3 | 98* | -1
O=C(O)c1ccc(/C=C/C(=O)c2ccc3c(c2)OCCCO3)cc1 | 1 | -13 | -9 | 5 | 97* | -4
Cn1c(/C(C#N)=C/c2ccc(O)cc2)nc2ccccc21 | -15 | -2 | -7 | 6 | 99* | -1
COc1ccc(NC2CCCN(C(=O)c3ccc(C(C)=O)s3)C2)cc1 (configuration not stated) | -1 | 10 | 14 | 0 | 92* | -1
COc1ccc(N2Nc3n[nH]c(N)c3N2)cc1 | 6 | 5 | -1 | 3 | 99* | 2
CCN(CC)C(=O)CC[C@@H]1CC[C@]2(CCCN(Cc3ccc(Cl)cc3)C2)O1 | . | . | . | -3 | . | .
COc1ccc(NC2CCCN(C(=O)c3ccc(OC)o3)C2)cc1 (configuration not stated) | 0 | -4 | -3 | -2 | 99* | -1
CN(C)c1ccc(NC(=O)CSc2nnc(-c3ccco3)c(-c3ccco3)n2)cc1 | 31* | -23 | 2 | 1 | . | 1
Cc1cccc(OCC(=O)N/N=C/c2sc(=O)n(Cc3cccc(C(=O)O)c3)c2Cl)c1 | -12 | 12 | 0 | -3 | 15 | 0
O=C(Cn1ccccc1=S)c1ccc(Cl)c(Cl)c1 | . | -4 | -12 | -3 | 24 | -2
O=C(c1cnn(C(=O)c2cccc(S(=O)(=O)N3CCOCC3)c2)c1)c1cc(Cl)cc(Cl)c1O | -24 | 8 | . | . | . | -2
Cc1ccc(NC(=S)Nc2ccc3[nH]c(=O)[nH]c3c2)cc1 | 4 | -2 | 3 | -3 | 99* | -1
CCC1=NN2C(=N)/C(=C\c3ccc(SCc4ccco4)o3)C(=O)N=C2S1 | 30* | -11 | 0 | -1 | ? | 1
O=C(N/N=C/C1=C(N2CCOCC2)C(=C\c2ccccc2)/CC1)Nc1ccccc1 | -3 | 3 | -7 | 0 | -1 | 0
SMILES | PfM18AAP inh | JMJD2C inh | Granule exo inh | SMARCA2 act | ALR H2O2 inh | beta cell repl
CCc1cc2c(nc1CC)CCCN2S(=O)(=O)c1cccs1 | . | . | . | -8 | . | .
CCOc1ccc(N=Nc2c(N)[nH][nH]c2=O)cc1 | 2 | 3 | -4 | 2 | 99* | -2
CCn1c(CN(C)c2ccccc2)nc2ccccc21 | 0 | 1 | -3 | 1 | 98* | 4
CCc1c(-c2ccccc2F)ncn1CCc1ccccc1OC | . | . | . | -6 | . | .
COc1ccc(-n2cc(-c3ccccc3)[nH]c2=S)c(OC)c1 | 16 | 85 | 2 | -4 | 90* | -6
COc1ccccc1-c1ccc(OCCCN2CCC(C(O)(c3ccccc3)c3ccccc3)CC2)cc1 | . | . | . | -6 | . | .
O=C(Cc1ccccc1)NNC(=O)Nc1ccc(Cl)c(Cl)c1 | 5 | -7 | 0 | -4 | -3 | -3
O=C1C(Cl)=C(Nc2ccc(O)cc2)C(=O)c2ccccc21 | -4 | -3 | 70* | -12 | 33 | -6
CC1CCN(C(=O)N[C@@H](Cc2ccccc2)C(=O)O)CC1 | -3 | -4 | -2 | 2 | -3 | 2
CCC(C)NC(=O)CS(=O)Cc1nc(-c2ccccc2C)oc1C (configuration not stated) | 3 | 1 | 0 | -3 | 98* | -1
CCc1nnc(SCC(=O)Nc2ccc(C(C)=O)cc2)nc1CC | . | 14 | -3 | 0 | 99* | 2
CC1=C(C(=O)N(C(C)C)C(C)C)CC(CC(=O)NCc2cccc3ccccc23)C(=O)N1Cc1ccc(C(C)(C)C)cc1 (configuration not stated) | . | . | 7 | -3 | . | .
CCN(CC)c1ccc(NC(=O)C2CC3CCC2C3)cc1 (configuration not stated) | 15 | 2 | -3 | 4 | 99* | 2
C=CCN(CC#Cc1ccccc1)CC1CC1 | . | . | . | -4 | . | .
Cc1ccc(C(=O)NCCSc2snnc2C)cc1 | 0 | -1 | -1 | 2 | 94* | -3
O=C(O)CN1C(=O)/C(=C\c2cc(Br)ccc2OCc2ccccc2Cl)SC1=S | 11 | 1 | 10 | 6 | 8 | -5
CC(CCc1ccccc1)NC(=O)CN1CCSc2ccccc21 (configuration not stated) | 4 | 10 | -5 | 4 | 99* | -4
CN(CCc1ccccn1)C(=O)[C@@H](Cc1ccccc1)NC(=O)[C@H]1O[C@@H](n2ccc(=O)[nH]c2=O)[C@H](O)[C@@H]1O | . | . | . | 1 | . | .
C/C(CC1CC(COCC(C)C)OC1=O)=N\Nc1nc(-c2ccccc2)cs1 (configuration not stated) | 13 | 0 | 4 | -2 | 98* | -1
Cc1cc(C)nc(SCC(=O)Nc2ccc(S(=O)(=O)Nc3cc(C)on3)cc2)n1 | 4 | 1 | 1 | 2 | 15 | -2
O=C(O)CC(SCC(=O)Nc1ccccc1)C(=O)O (configuration not stated) | 4 | -5 | 2 | 1 | -11 | -2
